Our source for the binding signal values is paper PMC7862700, “An all-to-all approach to the identification of sequence-specific readers for epigenetic DNA modifications on cytosine”.

What all share (test): DAPPL (digital affinity profiling via proximity ligation, sequencing); 10 mM Tris-HCl pH 7.5, 50 mM NaCl, 1 mM DTT, 4% glycerol, room temperature, 30 min; GST-TFs on glutathione beads, 16-mer random dsDNA library, 0.1% formaldehyde crosslink after washing; high values mean tight binding
The target in one assay is T1, FEV (Homo sapiens, UniProt Q99581 1-238).
T1 sequence: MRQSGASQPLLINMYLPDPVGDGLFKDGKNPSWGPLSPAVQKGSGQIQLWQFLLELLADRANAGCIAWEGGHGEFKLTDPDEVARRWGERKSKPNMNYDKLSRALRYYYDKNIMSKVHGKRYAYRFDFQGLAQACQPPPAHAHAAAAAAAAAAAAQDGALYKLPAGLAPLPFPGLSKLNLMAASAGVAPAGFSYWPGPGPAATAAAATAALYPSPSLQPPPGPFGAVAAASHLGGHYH
Conditions: protein: recombinant; tags: N-terminal GST; dsDNA, one strand shown. An outline of the steps:
(§1)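 Pools of DNA-barcoded human transcription factors, expressed in yeast as GST fusions on glutathione beads and combined with a tag-only sample, were incubated with 200 nmole of a 16-mer random double-stranded DNA library. Incubation took 30 min at room temperature in Tris/NaCl/DTT/glycerol buffer and was followed by washing, 0.1% formaldehyde crosslinking, proximity ligation (BsaI/T4 ligase, 1 h, 37 °C), PCR amplification and sequencing on an Illumina NextSeq500. Binding signal is the ratio of a hexamer's read frequency for a factor to its frequency for the tag-only sample.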

A further assay addresses ETV5 (Homo sapiens, UniProt P41161 1-510). The conditions noted are these: protein: recombinant; tags: N-terminal GST; dsDNA, one strand shown. The procedure, abridged:
as §1

The target in the next assay is HSF1 (Homo sapiens, UniProt Q00613 1-529). The conditions noted are these: protein: recombinant; tags: N-terminal GST; chain copies: 3; dsDNA, one strand shown. The procedure, abridged: as §1
Chain of HSF1 (Q00613 whole entry): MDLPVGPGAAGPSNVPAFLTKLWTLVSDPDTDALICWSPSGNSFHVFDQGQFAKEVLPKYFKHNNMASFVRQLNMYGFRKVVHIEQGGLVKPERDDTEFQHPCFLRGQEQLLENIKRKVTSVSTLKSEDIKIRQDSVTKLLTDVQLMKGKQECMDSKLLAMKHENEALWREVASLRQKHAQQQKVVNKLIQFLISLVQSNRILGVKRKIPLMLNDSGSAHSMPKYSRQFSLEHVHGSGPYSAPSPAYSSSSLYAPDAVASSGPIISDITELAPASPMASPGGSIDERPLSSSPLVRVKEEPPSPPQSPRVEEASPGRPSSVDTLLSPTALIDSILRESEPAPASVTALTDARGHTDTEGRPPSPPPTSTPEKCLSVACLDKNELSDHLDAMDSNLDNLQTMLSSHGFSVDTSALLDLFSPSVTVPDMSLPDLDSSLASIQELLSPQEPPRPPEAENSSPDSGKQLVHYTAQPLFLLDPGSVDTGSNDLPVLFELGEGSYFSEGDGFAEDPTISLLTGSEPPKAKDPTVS
The target in another assay is T2, SPIC (Homo sapiens, UniProt Q8N5J4 1-248).
T2 sequence: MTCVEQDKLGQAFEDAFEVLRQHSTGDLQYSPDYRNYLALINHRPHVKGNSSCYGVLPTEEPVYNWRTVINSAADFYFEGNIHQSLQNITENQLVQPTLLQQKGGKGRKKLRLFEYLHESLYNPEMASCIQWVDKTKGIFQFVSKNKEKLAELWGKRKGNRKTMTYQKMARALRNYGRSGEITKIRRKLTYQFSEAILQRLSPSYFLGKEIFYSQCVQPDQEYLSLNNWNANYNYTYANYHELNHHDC
The conditions noted are these: protein: recombinant; tags: N-terminal GST; dsDNA, one strand shown. The procedure, abridged:
as §1

Another assay addresses ELF4 (Homo sapiens, UniProt Q99607 1-663). Conditions: protein: recombinant; tags: N-terminal GST; dsDNA, one strand shown. The procedure, abridged:
as §1

The next assay concerns the target T3, ELK4 (Homo sapiens, UniProt P28324-2 1-405).
T3 sequence: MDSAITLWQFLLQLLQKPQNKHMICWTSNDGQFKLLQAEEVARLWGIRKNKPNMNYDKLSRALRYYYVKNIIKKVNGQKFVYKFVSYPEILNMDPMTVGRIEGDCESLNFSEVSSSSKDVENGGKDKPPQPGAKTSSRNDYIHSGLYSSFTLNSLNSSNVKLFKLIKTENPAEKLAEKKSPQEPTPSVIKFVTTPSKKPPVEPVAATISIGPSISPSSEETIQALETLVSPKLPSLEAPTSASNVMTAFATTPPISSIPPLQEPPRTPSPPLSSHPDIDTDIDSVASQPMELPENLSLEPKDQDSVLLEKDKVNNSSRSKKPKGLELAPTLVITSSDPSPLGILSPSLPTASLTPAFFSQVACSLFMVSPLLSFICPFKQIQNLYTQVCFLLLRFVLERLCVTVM
Conditions: protein: recombinant; tags: N-terminal GST; dsDNA, one strand shown. An outline of the steps:
as §1

The target of the next assay is T4, ETV2 (Homo sapiens, UniProt O00321 1-342).
T4 sequence: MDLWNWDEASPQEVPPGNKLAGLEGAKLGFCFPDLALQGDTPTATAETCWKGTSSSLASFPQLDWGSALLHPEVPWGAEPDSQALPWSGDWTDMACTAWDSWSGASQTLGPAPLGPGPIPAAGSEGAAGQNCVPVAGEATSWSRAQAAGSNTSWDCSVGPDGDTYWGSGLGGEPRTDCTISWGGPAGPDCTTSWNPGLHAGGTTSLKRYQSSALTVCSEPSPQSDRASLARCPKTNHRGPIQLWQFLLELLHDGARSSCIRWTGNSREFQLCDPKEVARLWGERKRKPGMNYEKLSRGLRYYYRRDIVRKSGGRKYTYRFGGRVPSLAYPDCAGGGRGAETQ
Conditions: protein: recombinant; tags: N-terminal GST; dsDNA, one strand shown. An outline of the steps: as §1

Another assay deals with T5, ELF3 (Homo sapiens, UniProt P78545 1-371).
T5 sequence: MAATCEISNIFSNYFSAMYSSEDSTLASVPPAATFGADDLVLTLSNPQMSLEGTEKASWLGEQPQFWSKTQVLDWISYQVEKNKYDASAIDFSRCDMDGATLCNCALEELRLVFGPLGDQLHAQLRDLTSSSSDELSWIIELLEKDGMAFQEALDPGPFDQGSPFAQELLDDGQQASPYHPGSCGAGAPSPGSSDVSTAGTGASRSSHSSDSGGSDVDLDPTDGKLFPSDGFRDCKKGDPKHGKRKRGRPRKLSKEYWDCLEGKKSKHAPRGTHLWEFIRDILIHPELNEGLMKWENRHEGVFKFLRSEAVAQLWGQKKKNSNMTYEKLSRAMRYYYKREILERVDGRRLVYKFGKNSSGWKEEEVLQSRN
The conditions noted are these: protein: recombinant; tags: N-terminal GST; dsDNA, one strand shown. The procedure, abridged: as §1

The target in another assay is CRX (Homo sapiens, UniProt O43186 1-299). The conditions noted are these: protein: recombinant; tags: N-terminal GST; dsDNA, one strand shown. An outline of the steps:
as §1

The target in a further assay is ETV1 (Homo sapiens, UniProt P50549 1-477). Conditions: protein: recombinant; tags: N-terminal GST; dsDNA, one strand shown. The procedure, abridged:
as §1

In the next assay the target is T6, ERF (Homo sapiens, UniProt P50548 1-548).
T6 sequence: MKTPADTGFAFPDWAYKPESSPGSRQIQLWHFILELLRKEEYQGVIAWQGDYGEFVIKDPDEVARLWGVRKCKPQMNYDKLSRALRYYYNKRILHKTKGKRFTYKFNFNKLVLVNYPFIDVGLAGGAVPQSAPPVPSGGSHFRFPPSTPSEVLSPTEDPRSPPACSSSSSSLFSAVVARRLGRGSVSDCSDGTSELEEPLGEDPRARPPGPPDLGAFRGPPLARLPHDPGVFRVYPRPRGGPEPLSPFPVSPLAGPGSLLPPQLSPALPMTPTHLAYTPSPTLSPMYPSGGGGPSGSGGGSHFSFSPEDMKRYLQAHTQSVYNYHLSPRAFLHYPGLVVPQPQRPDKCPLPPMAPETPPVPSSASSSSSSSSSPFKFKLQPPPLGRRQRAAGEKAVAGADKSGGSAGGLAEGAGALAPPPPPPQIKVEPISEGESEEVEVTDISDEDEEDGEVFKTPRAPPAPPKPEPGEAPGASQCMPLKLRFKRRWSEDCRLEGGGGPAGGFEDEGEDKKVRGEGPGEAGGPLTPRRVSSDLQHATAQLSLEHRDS
Conditions: protein: recombinant; tags: N-terminal GST; dsDNA, one strand shown. The procedure, abridged: as §1

The next assay addresses T7, ETV3L (Homo sapiens, UniProt Q6ZN32 1-361).
T7 sequence: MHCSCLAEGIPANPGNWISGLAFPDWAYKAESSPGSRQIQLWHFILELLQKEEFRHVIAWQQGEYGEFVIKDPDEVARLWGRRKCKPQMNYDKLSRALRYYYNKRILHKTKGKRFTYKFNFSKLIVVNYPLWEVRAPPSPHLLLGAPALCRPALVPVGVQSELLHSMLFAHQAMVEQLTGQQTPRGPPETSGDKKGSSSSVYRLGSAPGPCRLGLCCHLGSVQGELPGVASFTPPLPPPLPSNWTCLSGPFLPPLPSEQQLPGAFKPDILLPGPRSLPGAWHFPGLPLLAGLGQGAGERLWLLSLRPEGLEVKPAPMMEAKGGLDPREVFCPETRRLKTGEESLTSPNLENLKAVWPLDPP
The conditions noted are these: protein: recombinant; tags: N-terminal GST; dsDNA, one strand shown. The procedure, abridged:
as §1

For another assay, the target named is T8, ETS2 (Homo sapiens, UniProt P15036 1-469).
T8 sequence: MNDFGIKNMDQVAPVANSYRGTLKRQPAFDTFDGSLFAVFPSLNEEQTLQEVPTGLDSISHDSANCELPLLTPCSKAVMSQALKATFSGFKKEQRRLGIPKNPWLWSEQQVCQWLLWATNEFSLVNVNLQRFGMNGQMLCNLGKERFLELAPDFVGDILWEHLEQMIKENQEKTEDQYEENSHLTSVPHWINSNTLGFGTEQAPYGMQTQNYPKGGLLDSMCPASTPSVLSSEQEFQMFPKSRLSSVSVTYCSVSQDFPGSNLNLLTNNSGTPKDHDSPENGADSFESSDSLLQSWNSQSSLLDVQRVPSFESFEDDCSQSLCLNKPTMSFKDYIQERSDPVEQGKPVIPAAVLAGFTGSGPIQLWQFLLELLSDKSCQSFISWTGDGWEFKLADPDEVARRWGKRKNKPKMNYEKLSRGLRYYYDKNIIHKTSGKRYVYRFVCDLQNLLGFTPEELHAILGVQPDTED
Conditions: protein: recombinant; tags: N-terminal GST; dsDNA, one strand shown. An outline of the steps: as §1

In the next assay the target is T9, SPDEF (Homo sapiens, UniProt O95238 1-335).
T9 sequence: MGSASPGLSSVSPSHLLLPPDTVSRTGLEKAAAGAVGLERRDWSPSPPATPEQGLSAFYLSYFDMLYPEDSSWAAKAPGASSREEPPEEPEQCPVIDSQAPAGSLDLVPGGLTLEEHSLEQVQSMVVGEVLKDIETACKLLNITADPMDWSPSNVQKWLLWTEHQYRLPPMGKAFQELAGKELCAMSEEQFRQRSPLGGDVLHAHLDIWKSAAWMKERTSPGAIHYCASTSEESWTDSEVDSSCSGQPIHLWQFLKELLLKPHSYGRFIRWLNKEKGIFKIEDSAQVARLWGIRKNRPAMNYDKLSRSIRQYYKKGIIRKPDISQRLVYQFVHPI
Conditions: protein: recombinant; tags: N-terminal GST; dsDNA, one strand shown. The procedure, abridged:
as §1

For another assay, the target named is T10, ETV7 (Homo sapiens, UniProt Q9Y603 1-341).
T10 sequence: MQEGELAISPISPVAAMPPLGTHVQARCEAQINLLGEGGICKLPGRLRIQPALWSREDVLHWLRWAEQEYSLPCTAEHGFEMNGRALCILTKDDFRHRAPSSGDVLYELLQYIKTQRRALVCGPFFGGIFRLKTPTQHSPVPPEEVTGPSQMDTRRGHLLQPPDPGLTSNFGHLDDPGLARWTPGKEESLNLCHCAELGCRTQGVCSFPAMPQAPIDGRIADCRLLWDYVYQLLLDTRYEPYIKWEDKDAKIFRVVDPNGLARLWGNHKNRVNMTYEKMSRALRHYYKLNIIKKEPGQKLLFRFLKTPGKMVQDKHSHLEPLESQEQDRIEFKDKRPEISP
Conditions: protein: recombinant; tags: N-terminal GST; dsDNA, one strand shown. An outline of the steps: as §1

Another assay addresses T11, ELF5 (Homo sapiens, UniProt Q9UKW6-2 1-255).
T11 sequence: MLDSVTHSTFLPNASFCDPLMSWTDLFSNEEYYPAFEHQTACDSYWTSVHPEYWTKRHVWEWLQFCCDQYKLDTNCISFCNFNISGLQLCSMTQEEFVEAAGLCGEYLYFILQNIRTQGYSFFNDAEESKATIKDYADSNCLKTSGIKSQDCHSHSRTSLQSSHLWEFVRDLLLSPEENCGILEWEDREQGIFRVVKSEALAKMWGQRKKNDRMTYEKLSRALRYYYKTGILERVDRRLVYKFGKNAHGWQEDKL
Conditions: protein: recombinant; tags: N-terminal GST; dsDNA, one strand shown. An outline of the steps:
as §1

The target of a further assay is T12, ETV3 (Homo sapiens, UniProt P41162-2 1-143).
T12 sequence: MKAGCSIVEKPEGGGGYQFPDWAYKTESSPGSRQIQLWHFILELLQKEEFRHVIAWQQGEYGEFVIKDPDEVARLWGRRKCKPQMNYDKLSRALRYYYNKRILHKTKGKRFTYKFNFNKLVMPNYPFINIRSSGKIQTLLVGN
The conditions noted are these: protein: recombinant; tags: N-terminal GST; dsDNA, one strand shown. An outline of the steps:
as §1

The target in the next assay is ETV6 (Homo sapiens, UniProt P41212 1-452). Conditions: protein: recombinant; tags: N-terminal GST; dsDNA, one strand shown. An outline of the steps: as §1
Chain of ETV6 (P41212 whole entry): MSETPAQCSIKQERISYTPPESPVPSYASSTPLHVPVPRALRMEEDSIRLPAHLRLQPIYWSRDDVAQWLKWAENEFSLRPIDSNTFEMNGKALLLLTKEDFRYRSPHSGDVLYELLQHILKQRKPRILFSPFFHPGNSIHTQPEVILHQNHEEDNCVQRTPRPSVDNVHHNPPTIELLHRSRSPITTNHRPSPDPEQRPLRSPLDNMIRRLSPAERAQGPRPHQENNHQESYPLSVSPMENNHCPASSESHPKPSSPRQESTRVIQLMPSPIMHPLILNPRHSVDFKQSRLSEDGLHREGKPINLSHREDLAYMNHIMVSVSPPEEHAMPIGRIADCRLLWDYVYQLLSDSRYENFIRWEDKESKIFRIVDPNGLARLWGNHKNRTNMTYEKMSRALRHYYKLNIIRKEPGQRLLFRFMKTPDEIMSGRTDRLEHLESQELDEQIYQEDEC

Chain of ELF4 (Q99607 whole entry): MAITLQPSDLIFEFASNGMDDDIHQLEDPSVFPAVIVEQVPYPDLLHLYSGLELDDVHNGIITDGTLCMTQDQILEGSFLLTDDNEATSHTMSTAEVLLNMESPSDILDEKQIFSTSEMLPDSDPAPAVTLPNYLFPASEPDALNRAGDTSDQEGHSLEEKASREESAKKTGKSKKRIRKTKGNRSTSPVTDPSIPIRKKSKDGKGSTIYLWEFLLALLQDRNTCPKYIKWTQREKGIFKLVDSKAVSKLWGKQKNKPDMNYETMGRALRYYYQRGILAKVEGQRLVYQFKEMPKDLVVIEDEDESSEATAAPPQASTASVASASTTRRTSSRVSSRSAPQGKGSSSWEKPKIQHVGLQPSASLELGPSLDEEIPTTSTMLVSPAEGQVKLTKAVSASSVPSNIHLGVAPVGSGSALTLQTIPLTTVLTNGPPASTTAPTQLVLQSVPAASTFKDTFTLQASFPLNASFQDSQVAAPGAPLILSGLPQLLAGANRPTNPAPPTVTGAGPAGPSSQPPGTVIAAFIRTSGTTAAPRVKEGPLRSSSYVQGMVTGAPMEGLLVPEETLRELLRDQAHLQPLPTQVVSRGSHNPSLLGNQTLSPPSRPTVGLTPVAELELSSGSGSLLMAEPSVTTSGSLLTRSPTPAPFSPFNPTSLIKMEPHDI
Chain of CRX (O43186 whole entry): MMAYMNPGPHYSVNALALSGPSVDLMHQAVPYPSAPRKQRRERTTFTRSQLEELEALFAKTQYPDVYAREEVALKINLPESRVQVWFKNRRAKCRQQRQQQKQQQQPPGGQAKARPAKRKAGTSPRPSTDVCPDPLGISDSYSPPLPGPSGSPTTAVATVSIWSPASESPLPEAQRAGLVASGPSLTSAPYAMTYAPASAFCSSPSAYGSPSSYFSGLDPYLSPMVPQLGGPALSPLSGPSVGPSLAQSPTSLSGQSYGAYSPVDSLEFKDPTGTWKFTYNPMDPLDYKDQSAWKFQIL
Chain of ETV1 (P50549 whole entry): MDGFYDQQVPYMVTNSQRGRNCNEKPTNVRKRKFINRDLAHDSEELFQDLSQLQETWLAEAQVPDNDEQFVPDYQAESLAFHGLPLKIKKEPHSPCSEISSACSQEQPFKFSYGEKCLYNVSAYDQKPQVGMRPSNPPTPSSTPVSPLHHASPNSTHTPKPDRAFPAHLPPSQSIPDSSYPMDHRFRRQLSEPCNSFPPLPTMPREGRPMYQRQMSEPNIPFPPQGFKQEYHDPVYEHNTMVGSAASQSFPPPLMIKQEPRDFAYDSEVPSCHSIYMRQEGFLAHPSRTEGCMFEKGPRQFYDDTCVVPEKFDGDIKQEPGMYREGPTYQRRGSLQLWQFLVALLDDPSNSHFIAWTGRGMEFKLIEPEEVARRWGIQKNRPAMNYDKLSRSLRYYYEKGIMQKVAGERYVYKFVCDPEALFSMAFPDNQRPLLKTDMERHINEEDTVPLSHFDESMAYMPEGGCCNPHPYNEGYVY
Chain of ETV5 (P41161 whole entry): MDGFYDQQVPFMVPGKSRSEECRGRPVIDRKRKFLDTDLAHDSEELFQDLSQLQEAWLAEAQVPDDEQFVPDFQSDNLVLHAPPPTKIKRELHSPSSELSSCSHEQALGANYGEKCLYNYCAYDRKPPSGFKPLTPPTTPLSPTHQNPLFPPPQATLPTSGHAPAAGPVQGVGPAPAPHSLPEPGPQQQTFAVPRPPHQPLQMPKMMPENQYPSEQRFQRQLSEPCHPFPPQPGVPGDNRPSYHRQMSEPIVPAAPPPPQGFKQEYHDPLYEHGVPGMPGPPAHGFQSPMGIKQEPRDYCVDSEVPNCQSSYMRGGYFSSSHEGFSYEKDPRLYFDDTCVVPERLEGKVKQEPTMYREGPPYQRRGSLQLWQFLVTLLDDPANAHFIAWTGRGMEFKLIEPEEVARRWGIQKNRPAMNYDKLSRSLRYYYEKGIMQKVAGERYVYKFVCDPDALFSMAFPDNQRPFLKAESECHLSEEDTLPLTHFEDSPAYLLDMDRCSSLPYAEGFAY

For ATGCCT, the binding signal is 1.35 fold enrichment (6-mer frequency, TF over GST control) with FEV; 1.41 fold enrichment (6-mer frequency, TF over GST control) in the assay with ETV5; 1.13 fold enrichment (6-mer frequency, TF over GST control) in the assay with HSF1; 1.55 fold enrichment (6-mer frequency, TF over GST control) in the assay with SPIC; 1.29 fold enrichment (6-mer frequency, TF over GST control) with ELF4; 1.49 fold enrichment (6-mer frequency, TF over GST control) with ELK4. For the same sequence, the binding signal with ETV2 is 1.2 fold enrichment (6-mer frequency, TF over GST control); with ELF3, 1.4 fold enrichment (6-mer frequency, TF over GST control); with CRX, 1.28 fold enrichment (6-mer frequency, TF over GST control); in the assay with ETV1, 1.33 fold enrichment (6-mer frequency, TF over GST control); with ERF, 1.42 fold enrichment (6-mer frequency, TF over GST control); in the assay with ETV3L, 1.28 fold enrichment (6-mer frequency, TF over GST control). The binding signal with ETS2 was 1.43 fold enrichment (6-mer frequency, TF over GST control); with SPDEF, 1.41 fold enrichment (6-mer frequency, TF over GST control); in the assay with ETV7, 1.26 fold enrichment (6-mer frequency, TF over GST control); with ELF5, 1.34 fold enrichment (6-mer frequency, TF over GST control); with ETV3 it was 1.4 fold enrichment (6-mer frequency, TF over GST control); in the assay with ETV6 it was 1.29 fold enrichment (6-mer frequency, TF over GST control).
